BaF3 tox: parental Ba/F3 cell viability inhibition, counter-screen for JAK2V617F inhibitor project, murine pro-B, CellTiter-Glo luminescence; inhibition, % at 5.6 µM; actives 1.1% (n = 220,000); CellTiter-Glo ATP luminescence;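 active means inhibition above a per-campaign cutoff, the mean inhibition of all tested compounds plus 3 SD, cut at about 27% in these data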;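 further: 0% = DMSO wells and 100% = JAK Inhibitor I control wells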
Ba/F3 V617F tox: reduced viability of JAK2V617F-dependent Ba/F3 cells, primary screen, JAK2V617F inhibitor project, cell-based, Ba/F3 EpoR-JAK2V617F, luminescence; ATP luminescence; actives 1.1% (n = 220,000); inhibition, % at 5.6 µM;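 active means inhibition above the campaign mean plus 3 SD over all tested compounds, cut at about 24% in these data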;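 further: cytokine-independent growth of Ba/F3 cells driven by EpoR plus mutant JAK2; 0% = DMSO-treated cells and 100% = JAK inhibitor I control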
aSyn 5UTR inh: MLPCN primary screen, SNCA 5' untranslated region. inhibition, % (tested at 7.5 µM). actives 0.82% (n = 300,000). AID 1813, 2009. alpha-synuclein 5'UTR reporter, inhibitor activity; in the data active means inhibition above about 60%;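 further: H4 neuroglioblastoma cells stably carrying SNCA 5'UTR luciferase fusion; 0% = DMSO wells and 100% = positive control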
IEC-6 cytotox: cytotoxicity in IEC-6 intestinal epithelial cells, primary screen, cytotoxicity control for KLF5 inhibitor project, cell-based, luminescence; IEC-6 cytotoxicity, luminescence viability; inhibition, % at 5 µM; actives 0.78% (n = 290,000); AID 1825, 2009; in the data active means inhibition above about 22%;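 further: 0% = plate median of test compound wells and 100% = cytotoxic reference compound wells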
APP transl inh: inhibitors of APP translation via 5'UTR reporter, primary screen, APP 5'UTR luciferase, SH-SY5Y cells; AID 1285, 2008; SH-SY5Y APP 5'UTR-luciferase reporter, luminescence; actives 0.82% (n = 190,000); inhibition, % at 2 µM;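 active means inhibition above a set limit, derived from the sample mean plus 3 SD, cut at about 45% in these data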
KLF5 inhibitor: KLF5 expression inhibitors, primary screen, DLD-1 cells, luminescence; DLD-1 KLF5 promoter-luciferase reporter; actives 0.23% (n = 290,000); AID 1700, 2009; inhibition, % at 5 µM;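 active means inhibition above a per-plate limit of that plate's mean compound inhibition plus 3 SD, cut at about 60% in these data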;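 further: 0% = DMSO wells and 100% = LY294002 at 200 µM; higher means less KLF5 promoter-driven luciferase light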
BaF3 parental 2: parental Ba/F3 cell viability inhibition, counter-screen for JAK2V617F inhibitor project, murine pro-B, CellTiter-Glo luminescence; shares compounds with Ba/F3 V617F tox; AID 1520, 2009; actives 31% (n = 580); cells kept alive by added IL-3; inhibition, % at 5.6 µM;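 active means cell growth inhibition above the hit limit set in the earlier mutant JAK2 cell screen, cut at about 27% in these data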;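 further: plate controls were DMSO-treated cells for no effect and JAK Inhibitor I control wells for full effect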
JAK2V617F confrm: viability loss in Ba/F3 EpoR-JAK2V617F cells, confirmation, JAK2V617F inhibitor project, cell-based, luminescence, triplicate. shares compounds with Ba/F3 V617F tox. CellTiter-Glo luminescence. inhibition, % at 5.6 µM. actives 66% (n = 580);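 active means mean inhibition above the hit cutoff derived in the earlier primary screen, cut at about 25% in these data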;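 further: 0% = DMSO-treated cells and 100% = JAK inhibitor I control wells; higher means lower luminescence from reduced cell ATP and viability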
Starred values were filed as active, the others as inactive. This is a sample that favours compounds with a hit; in the whole collection about 2.1% have one here.

For Oc1ccc(Br)cc1/C=N/NC(=S)NCCc1ccccc1 the results were aSyn 5UTR inh 19.6, IEC-6 cytotox -2.6 and KLF5 inhibitor -8.6.
`CC(=O)c1ccc(Nc2nc(=O)c3cccnc3s2)cc1` gave BaF3 tox 7.1, Ba/F3 V617F tox 3.3, aSyn 5UTR inh -124.2, IEC-6 cytotox 1.0, APP transl inh 4.4 and KLF5 inhibitor -85.3.
Screening Cc1ccc(Nc2nnc(C(C)(C)C)c(=O)n2N)cc1 returned BaF3 tox 5.2, Ba/F3 V617F tox -1.3, aSyn 5UTR inh 15.9, IEC-6 cytotox -8.3, APP transl inh -11.6 and KLF5 inhibitor -10.5.
`COc1cc(OC)cc(C(=O)Nc2nnc(Cc3ccc(OC)c(OC)c3)s2)c1` gave BaF3 tox 9.4, Ba/F3 V617F tox -1.9, aSyn 5UTR inh 10.4, IEC-6 cytotox 5.5, APP transl inh 11.7 and KLF5 inhibitor -32.7.
`COc1ccc(C2C(C#N)=C(N)Oc3c2ccc2cccnc32)cc1OC` (stereo unspecified) gave BaF3 tox 76.3*, Ba/F3 V617F tox 77.7*, aSyn 5UTR inh 22.7, IEC-6 cytotox 17.4, APP transl inh 92.3* and KLF5 inhibitor 53.3.
Cc1ccc(-c2nc(C=Nc3ccc(O)cc3)c(O)o2)cc1 was read as BaF3 tox 19.0, Ba/F3 V617F tox 37.5*, aSyn 5UTR inh -94.7, IEC-6 cytotox 5.3, APP transl inh 66.5*, KLF5 inhibitor -11.2, BaF3 parental 2 28.3* and JAK2V617F confrm 82.5*.
Screening CCOC(=O)N1CCN(C(=O)c2ccc(NC(=O)c3ccc(C)cc3)cc2)CC1 returned BaF3 tox 13.9, Ba/F3 V617F tox 24.4*, aSyn 5UTR inh -20.3, IEC-6 cytotox 4.6, APP transl inh 10.4, KLF5 inhibitor -45.7, BaF3 parental 2 2.9 and JAK2V617F confrm 32.5*.
For CC(C)(C)C(=O)/C=C/c1ccc(Oc2ccccc2)cc1 the results were BaF3 tox -0.2, Ba/F3 V617F tox 0.7, aSyn 5UTR inh -155.5, IEC-6 cytotox -1.8 and KLF5 inhibitor -25.3.
O=C(Nc1ccc(NC(=O)c2cc3ccccc3o2)cc1)c1ccc2c(c1)OCCO2 was read as BaF3 tox 6.7, Ba/F3 V617F tox 1.1, aSyn 5UTR inh 71.5*, IEC-6 cytotox -2.8, APP transl inh 66.7* and KLF5 inhibitor -9.5.
Screening COc1ccc(F)cc1C(=O)C1CCCN(C(=O)c2cccc(N(C)C)c2)C1 (stereo unspecified) returned BaF3 tox 4.5, Ba/F3 V617F tox 101.8*, aSyn 5UTR inh 21.8, IEC-6 cytotox 5.1, APP transl inh -10.6, KLF5 inhibitor -15.8, BaF3 parental 2 -3.1 and JAK2V617F confrm 7.2.
CC(=O)N1CCN(c2ccc(NC(=O)c3ccco3)cc2Cl)CC1 was read as aSyn 5UTR inh -48.6, IEC-6 cytotox 4.3 and KLF5 inhibitor -72.8.
`CCC(C)NCCOCCOc1ccc(Cl)c(C)c1C` (stereo unspecified) gave BaF3 tox 3.8, Ba/F3 V617F tox -0.9, aSyn 5UTR inh -12.0, IEC-6 cytotox -2.5, APP transl inh -11.3 and KLF5 inhibitor 0.7.
For CC[N+]1(CC)CC2=Cc3c(ccc4ccccc34)C(C)C2C1 (stereo unspecified) the results were BaF3 tox 54.0*, Ba/F3 V617F tox 62.8*, aSyn 5UTR inh -0.9, IEC-6 cytotox 2.2 and KLF5 inhibitor -26.1.
Cc1ccc(NS(=O)(=O)c2cc3c4c(cccc4c2)C(=O)NC3=O)cc1C was read as BaF3 tox 11.3, Ba/F3 V617F tox 24.6*, aSyn 5UTR inh 32.2, IEC-6 cytotox 15.1, KLF5 inhibitor -0.9, BaF3 parental 2 44.8* and JAK2V617F confrm 76.8*.
Screening CC1CCC(=NNc2ccc(C(F)(F)F)cc2[N+](=O)[O-])CC1 (stereo unspecified) returned BaF3 tox 9.8, Ba/F3 V617F tox 5.7, aSyn 5UTR inh -3.1, IEC-6 cytotox 7.3, APP transl inh 10.1 and KLF5 inhibitor -29.3.
O=[N+]([O-])c1cnc(Sc2ccncn2)s1 was read as BaF3 tox -6.5, Ba/F3 V617F tox 72.8*, aSyn 5UTR inh -1.5, IEC-6 cytotox 11.8, KLF5 inhibitor -5.0, BaF3 parental 2 29.4* and JAK2V617F confrm 96.5*.
For O=C(Nc1cccs1)Nc1c(F)cc(F)cc1Br the results were BaF3 tox 9.4, Ba/F3 V617F tox -1.6, aSyn 5UTR inh -4.3, IEC-6 cytotox 5.8, APP transl inh -14.3 and KLF5 inhibitor -32.4.
O=C(NC(=S)NCc1cccnc1)c1cc(Br)ccc1Cl was read as aSyn 5UTR inh 8.6, IEC-6 cytotox 8.6 and KLF5 inhibitor -30.3.
`COc1cccc2c1-c1c(O)cccc1C2=O` gave aSyn 5UTR inh 3.8, IEC-6 cytotox 1.9 and KLF5 inhibitor 0.6.
For OCC1OC(n2nc3ccccc3n2)C(O)C(O)C1O (stereo unspecified) the results were BaF3 tox 27.6*, Ba/F3 V617F tox -0.6, aSyn 5UTR inh 27.2, IEC-6 cytotox -11.5, APP transl inh 13.7 and KLF5 inhibitor -11.7.
N=c1n(CC(=O)c2cccs2)c2ccccc2n1Cc1ccccc1 was read as BaF3 tox 2.2, Ba/F3 V617F tox 0.5, aSyn 5UTR inh -6.8, IEC-6 cytotox -5.6 and KLF5 inhibitor -45.0.
`COc1cccc(/C=N/Nc2ncnc3scc(-c4ccccc4)c23)c1O` gave BaF3 tox 26.3, Ba/F3 V617F tox 40.6*, aSyn 5UTR inh inconclusive, IEC-6 cytotox -1.1, APP transl inh 89.4*, KLF5 inhibitor 79.8*, BaF3 parental 2 92.4* and JAK2V617F confrm 97.7*.
For COc1ccccc1CC(=O)O/N=C(\N)Cc1cccc2ccccc12 the results were BaF3 tox 7.5, Ba/F3 V617F tox 33.5*, aSyn 5UTR inh 7.4, IEC-6 cytotox 5.9, APP transl inh 8.8, KLF5 inhibitor 0.2, BaF3 parental 2 -6.0 and JAK2V617F confrm -5.2.
`O=C(Nc1ccccc1O)/C(=C\c1ccccc1)NC(=O)c1ccccc1` gave BaF3 tox 9.7, Ba/F3 V617F tox 0.4, aSyn 5UTR inh 5.8, IEC-6 cytotox -0.4, APP transl inh 16.6 and KLF5 inhibitor -38.3.
`O=C(Nc1ccc(Cl)cc1)/C(=C/c1cccc(O)c1)c1nc2ccccc2s1` gave BaF3 tox -2.5, Ba/F3 V617F tox 68.3*, aSyn 5UTR inh -7.8, IEC-6 cytotox 3.5, APP transl inh 30.4, KLF5 inhibitor 13.3, BaF3 parental 2 19.6 and JAK2V617F confrm 98.3*.

Bioassay records as filed in PubChem.
